Bioassay records from PubChem BioAssay.
TGFb inhibitor: TGF-b pathway inhibition | HepG2 CAGA-GFP TGF-b/SMAD3 reporter, GFP fluorescence, 18 h; TGF-beta stimulated, 500 pg/mL final | Potency, µM (doses to about 46.1 µM), for the others: top-dose activity, negative = inhibition, actives largely listed as inhibitors | 1.2% of 410,000 active | AID 588855; further: potency means the concentration at half of the fitted maximal effect; on the % scale 0 is the no-effect control and ±100 the full control effect; nearly all actives have a fitted effect of over 65% in size
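Read-out: total well GFP (ex488/em500-530) summed from mean per-cell fluorescence. Cells: HEPG2 CAGA-GFP, 1% FBS DMEM, 18 h at 37 degrees C with 500 pg/mL final TGF-beta. Unstimulated wells served as the full-inhibition control; stimulated DMSO wells = 0%.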
DT40 TDP1 CPT: growth inhibition of DT40 Tdp1-/-;hTDP1 cells with camptothecin (screen for TDP1 inhibitors); 12% of 420,000 active; AID 686979; Potency, µM (doses to about 46.2 µM), without a hit: top-dose activity change, negative = growth inhibition, hits mostly inhibitors; chicken DT40 Tdp1-/-;hTDP1 cells + 20 nM CPT, ATP luminescence, 48 h; further: potency means the concentration at half of the fitted maximal effect; on the % scale 0 is the no-effect control and ±100 the full control effect; nearly all actives have a fitted effect of over 55% in size
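Cell growth measured by CellTiter-Glo luminescence after a minimum 48 h, 37 C compound exposure with 20 nM CPT in Tdp1-knockout DT40 cells stably expressing hTDP1, seeded 400/well; qHTS titration format.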
S-ASM inh: human S-ASM enzyme inhibition. AID 504937. 0.006% of 340,000 active. placental ASM, HMU-PC fluorogenic substrate, 60 min. Potency, µM (titrated, usually from 57.5 µM), for the others: at the top dose activity change, negative = inhibition, hits mostly inhibitors. P17405; further: potency means the concentration at half of the fitted maximal effect
Target sequence (P17405 47-631 limits assumed): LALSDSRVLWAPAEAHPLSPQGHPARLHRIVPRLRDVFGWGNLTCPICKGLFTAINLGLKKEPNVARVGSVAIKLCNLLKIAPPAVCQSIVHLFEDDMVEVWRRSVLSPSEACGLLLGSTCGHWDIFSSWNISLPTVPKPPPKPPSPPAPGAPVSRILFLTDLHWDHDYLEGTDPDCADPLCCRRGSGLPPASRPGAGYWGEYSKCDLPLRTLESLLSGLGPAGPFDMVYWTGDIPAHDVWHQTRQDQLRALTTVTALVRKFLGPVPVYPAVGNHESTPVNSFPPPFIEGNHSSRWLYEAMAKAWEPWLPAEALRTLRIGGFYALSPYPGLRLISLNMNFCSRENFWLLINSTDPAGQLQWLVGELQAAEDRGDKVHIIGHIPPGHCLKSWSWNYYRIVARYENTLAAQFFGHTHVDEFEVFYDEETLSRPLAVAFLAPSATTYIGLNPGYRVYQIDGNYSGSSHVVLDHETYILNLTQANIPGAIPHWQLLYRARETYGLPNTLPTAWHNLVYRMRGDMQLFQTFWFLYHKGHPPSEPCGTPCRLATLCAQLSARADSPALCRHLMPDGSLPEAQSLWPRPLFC
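Fluorogenic HMU-PC substrate (9 uM final) is turned over by placental ASM in 60 min at 37 C after a 10 min compound preincubation. Reaction ended by alkaline stop (pH 10), with fluorescence read at 386/447 nm.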
TDP1 cell noCPT: qHTS for Inhibitors of human tyrosyl-DNA phosphodiesterase 1 (TDP1): qHTS in cells in absence of CPT; DT40 Tdp1-/- hTDP1 cells, no CPT, ATP luminescence, 48 h; Potency, µM (titrated, usually from 46.2 µM), without a hit: top-dose activity change, negative = growth inhibition, actives largely listed as inhibitors; 15% of 420,000 active; AID 686978, 2013; further: potency means the concentration at half of the fitted maximal effect; on the % scale 0 is the no-effect control and ±100 the full control effect; nearly all actives have a fitted effect of over 55% in size
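A cellular qHTS used chicken DT40 cells lacking endogenous Tdp1 but carrying stably transfected human TDP1. Compounds were applied without camptothecin, and cell growth kinetics were judged by ATP-dependent luminescence after ≥48 hr.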
IL-1B inflam inh: inflammasome signaling inhibition, IL-1 beta readout; THP-1 LPS/ATP IL-1B secretion, AlphaLISA, 16 h; stronger effect = lower value; activity change, % at 57.5 µM; 4.7% of 360,000 active; in the data active means activity change below about -50%; inconclusive means mostly about -30% to -49%; further: on the % scale 0 is the no-effect control and ±100 the full control effect
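Secreted IL-1B measured by AlphaLISA bead assay after 16 h compound exposure of THP-1 cells; compounds (final up to 57.5 uM) added 1 h before LPS (250 ng/mL) and ATP (1.25 mM) stimulation; lower signal means less secretion.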
HepG2 tox: kills HepG2 cells in TGF-b inhibitor counter-screen; HepG2 CAGA-GFP viability, ATP luminescence, 18 h; Potency, µM (titrated, usually from 46.1 µM), without a hit: at the top dose activity change, negative = cytotoxicity, usual class: cytotoxic; 0.76% of 410,000 active; further: potency means the concentration at half of the fitted maximal effect
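HepG2 CAGA-GFP cells (1000/well, DMEM with 1% FBS) received compound, then TGF-beta at 500 pg/mL final, and were incubated 18 hours at 37 degrees C. Viability was read by CellTiter-Glo luminescence. Media-only wells were set as complete cell-killing and DMSO as no toxicity.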
Active calls of the source: *; ? = inconclusive; . = no result given; [ ] = remark or other dose. This is a sample that favours compounds with a hit; in the whole collection about 19% have one here. Unless noted, the call rests on the fitted dose curve; in most records, active means well fitted curve in the direction sought with a large enough effect; inconclusive means small, poorly fitted or top-dose-only effect, or another doubt; inactive means no such curve, though single readings can be large; an effect the other way counts as inactive or inconclusive.

SMILES	TGFb inhibitor	DT40 TDP1 CPT	S-ASM inh	TDP1 cell noCPT	IL-1B inflam inh	HepG2 tox
COC(=O)C1CCCN1S(=O)(=O)c1ccc2ccccc2c1 (stereo not drawn)	13%	?	-6%	21µM*	12	-22%
COc1ccccc1N1CCN(C2CCCN(C(=O)c3cc(C(C)C)on3)C2)CC1 (stereo not drawn)	-13%	?	.	?	5	-25%
CC(C)CSc1ccccc1NC(=O)c1sc2nc(-c3ccncc3)ccc2c1N	-8%	5.8µM*	.	7.3µM*	.	-58%
Cc1ccc(-n2ncc(C(=O)Nc3cc(Cl)ccc3C)c2C2CCNCC2)cc1C	-19%	16µM*	2%	23µM*	-30	-30%
Cc1ccc(NC(=O)c2nc(S(C)(=O)=O)ncc2N(Cc2ccco2)Cc2ccco2)cc1C	0%	?	.	?	.	13%
COc1ccccc1NS(=O)(=O)c1ccc(Cl)c(NC(=S)NC(=O)C2CCCC2)c1	?	23µM*	-15%	29µM*	-6	-1%
COc1ccccc1N1CSC2=C(C#N)C(c3ccc(SC)cc3)CC(=O)N2C1 (stereo not drawn)	-9%	?	-4%	23µM*	6	-34%
CC1(C)CC(=O)C(C(=O)/C=C/c2ccco2)C(=O)C1	5%	15µM*	-16%	21µM*	-14	8%
COc1ccc2occ(C(=O)c3coc4ccc(O)c(CN(C)C)c34)c2c1	-5%	16µM*	-6%	?	-2	-22%
Cc1ccc2c(c1)N(C(=O)CCC(=O)N1CCCCC1)CCO2	14%	10%	5%	-12%	6	-1%
CC(Oc1ccc(Cl)cc1Cl)C(=O)OCC(=O)c1c(N)n(C)c(=O)n(C)c1=O (stereo not drawn)	?	-21%	-14%	-10%	17	-9%
O=C1c2oc3ccccc3c(=O)c2C(c2cccc(O)c2)N1Cc1ccc(F)cc1 (stereo not drawn)	?	?	.	21µM*	.	0%
O=C(NC(=S)N1CCN(c2ccc([N+](=O)[O-])cc2)CC1)c1ccccc1	8%	?	-2%	3.3µM*	8	13%
Cn1c(=O)c2nc(SCC(=O)Nc3ccc(OC(F)(F)F)cc3)n(C)c2n(C)c1=O	8%	?	.	?	.	0%
O=C(NCC(c1ccco1)N1CCc2ccccc21)c1ccccc1F (stereo not drawn)	-1%	-30%	-2%	?	-16	10%
O=S(=O)(c1ccccc1)N1CCC2(CCN(Cc3ccncc3)CC2)CC1	.	?	.	21µM*	.	.
Cc1ccc(O)c(N=NC2=C(O)CC(C)(C)CC2=O)c1	?	15µM*	-4%	8.2µM*	46	-4%
COc1ccccc1N1CCN(CC(=O)N2CCCC2)CC1	-18%	6%	9%	6%	9	-36%
CCCc1c(C(=O)N/N=C/c2ccoc2)nnn1-c1nonc1N	-1%	1%	.	-7%	-30	-5%
Cc1cccc(CNC(=O)CN2C(=O)CCn3nc(-c4cn(C)c5ccccc45)cc32)c1	?	?	.	?	.	0%
O=C(c1ccc2c(c1)OCO2)N1CCOc2ccc(CN3CCC(Oc4cccnc4)CC3)cc2C1	.	-1%[9.04 µM]	.	-15%	.	.
COc1cc(OC)cc(C(=O)NC(=S)NNC(=O)[C@H]2C[C@@H]2c2ccccc2)c1	4%	?	1%	18µM*	43	-1%
O=C(Nc1ccc(N2CCOCC2)c(S(=O)(=O)Nc2ccc(Cl)cc2)c1)c1cnccn1	-13%	16µM*	-13%	18µM*	-17	-11%
CCOC(=O)N1CCN(C(=O)c2cc3c(-c4cccc(OC)c4)nn(C)c3s2)CC1	-13%	?	-2%	23µM*	-67*	-6%
O=C(NCc1ccc(F)cc1)C1CCCN1S(=O)(=O)c1ccc(F)cc1 (stereo not drawn)	-3%	-4%	.	-15%	10	-5%
SMILES	TGFb inhibitor	DT40 TDP1 CPT	S-ASM inh	TDP1 cell noCPT	IL-1B inflam inh	HepG2 tox
Cc1ccc2nc(SCC(=O)Nc3ccc(C(N)=O)cc3)[nH]c2c1	-10%	8%	-2%	-26%	-6	4%
O=C(Nc1ccc(S(=O)(=O)N2CCC(c3nc4ccccc4s3)CC2)cc1)c1ccccc1	-6%	3%	.	4%	.	2%
O=C(/C=C\c1ccccc1)Nc1ccc(NC(=O)c2ccco2)cc1	16%	12µM*	-2%	23µM*	49	14%
COc1cccc(C2=CC(c3cccc(OC)c3OC(F)F)n3nnnc3N2)c1 (stereo not drawn)	-5%	?	53%	?	2	-3%
O=C(NCc1ccccc1)C(C1CC1)n1c(=O)c(-c2ccco2)nc2ccccc21 (stereo not drawn)	.	13µM*	.	16µM*	23	.
CCCC(O)(CCC)C(=O)NN(C(=O)CCl)c1ccccc1	?	12µM*	2%	10µM*	?	-89%
Cc1ccc(-c2nc3cccc(C)n3c2Nc2ccc3c(c2)OCO3)o1	?	23µM*	.	?	.	-33%
NNc1nc(N)c2c(n1)-c1ccccc1CC21CCCC1	-23%	10µM*	6%	16µM*	-9	-21%
O=C(COC(=O)c1ccc[nH]c1=O)Nc1cc(S(=O)(=O)N2CCCCCC2)ccc1Cl	-17%	0%	-1%	30%	3	2%
